High-throughput results (PubChem BioAssay)
Shown are actives, neighbours in structure and some others; about 0.52% of the full set was active somewhere.
GCN5L2 inh: GCN5L2 (KAT2A) acetyltransferase inhibition | Q92830 | GCN5L2 HAT assay, ThioGlo1 CoA-SH fluorescence | Potency, µM (doses to about 58.9 µM), without a hit: at the highest dose activity change, negative = inhibition, hits mostly inhibitors | 0.21% of 390,000 active | AID 504327
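qHTS, 1536-well. 20nM enzyme, pH 7.5 HEPES/EDTA/Tween-20 buffer; 15 min compound preinc., RT. Start: 75uM H3(1-25), 70uM AcCoA, 50uM ThioGlo1. Read Ex340/Em540 at t=0 (autofluorescence flag) and t=20 min.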
USP2a inh: blocks human ubiquitin-specific protease USP2a; O75604; USP2 core, Ub-CHOP2 coupled fluorogenic reporter, 485/531; Potency, µM (doses to about 38.3 µM), for inactives: top-dose activity change, negative = inhibition, usual class: inhibitors; 0.01% of 330,000 active;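 note: plate controls were DMSO wells for no effect and full inhibition by NEM control for full effect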
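Deubiquitinase activity read as fluorescence (485/531 nm) after Ub-CHOP2 cleavage activates the enterokinase reporter on its substrate; USP2 core 10nM, Ub-CHOP2 and substrate 25nM each, 30min compound preincubation then 60min RT; data normalized to NEM, curves fitted.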
Eya2 inh: inhibitors of human Eya2 phosphatase activity; AID 488837; Potency, µM (highest dose often 76.9 µM), inactives show at the top dose activity, negative = inhibition, most hits filed as inhibitors; 0.006% of 330,000 active; recombinant Eya2, OMFP fluorescence dephosphorylation (OMFP is methylfluorescein phosphate); O00167
Target sequence (O00167 whole entry, looked up): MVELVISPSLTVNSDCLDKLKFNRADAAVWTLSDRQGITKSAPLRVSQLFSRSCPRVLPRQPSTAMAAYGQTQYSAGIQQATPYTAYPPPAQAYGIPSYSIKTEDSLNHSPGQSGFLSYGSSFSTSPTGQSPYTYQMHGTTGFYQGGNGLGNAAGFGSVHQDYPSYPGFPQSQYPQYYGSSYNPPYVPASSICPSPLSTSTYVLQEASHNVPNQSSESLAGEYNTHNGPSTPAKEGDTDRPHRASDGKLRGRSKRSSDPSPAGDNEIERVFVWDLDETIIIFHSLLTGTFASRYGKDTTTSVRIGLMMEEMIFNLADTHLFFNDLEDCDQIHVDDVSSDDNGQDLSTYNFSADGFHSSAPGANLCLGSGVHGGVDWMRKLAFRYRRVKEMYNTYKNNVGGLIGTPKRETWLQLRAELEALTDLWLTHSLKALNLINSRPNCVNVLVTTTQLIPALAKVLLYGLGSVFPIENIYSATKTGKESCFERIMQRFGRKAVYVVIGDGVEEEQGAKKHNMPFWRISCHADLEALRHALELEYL
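Eya2 protein (added as 0.2 uM solution) was preincubated with compound for 10 min at ambient temperature in 50 mM HEPES pH 7.5, 50 mM NaCl, 5 uM MgCl2, 0.05% BSA, 1 mM DTT. OMFP (added at 50 uM) then reacted 10 min; fluorescence read at 485/525 nm.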
uPA surface inh: inhibitors of cell surface uPA generation; Potency, µM (titrated, usually from 38.3 µM), inactives show top-dose activity change, negative = inhibition, actives largely listed as inhibitors; cell surface uPA generation assay, qHTS; AID 540303; 0.31% of 330,000 active; active = well fitted inhibition curve with a large enough effect; inconclusive = small, poorly fitted or top-dose-only effect; inactive = no such curve, though single readings can be large or run the other way; tested in mouse RAW 264.7 cells; note: nearly all actives have a fitted effect of over 55% in size
Chronic BCR inh: blocks chronic active B-cell receptor signaling | Potency, µM (highest dose often 46.1 µM), inactives show top-dose activity change, negative = inhibition, actives largely listed as inhibitors | 0.05% of 340,000 active | ABC-DLBCL IkBa-CBG/CBR reporter, luminescence ratio, 4 h; active = well fitted inhibition curve with a large enough effect in the signal ratio, with a control signal flat, not every such curve was filed as active; inconclusive = small, poorly fitted or top-dose-only effect, or effect the other way, or a change in a side signal; the % refers to the signal ratio;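 note: plate controls were basal doxycycline-induced cells for no effect and cells given 10 µM MG132 for full effect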
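TMD8 human ABC-DLBCL cells with doxycycline-inducible IκBα–green luciferase fusion and unfused red luciferase, in 0.5% FBS medium; compounds up to 46 uM, 4 h at 37C. Green/red luminescence ratio, filter-overlap corrected, fitted to concentration-response curves.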
RGS4 inhibitor: blocks human RGS4-accelerated GTP hydrolysis; AID 504845; 0.039% of 390,000 active; Transcreener GDP fluorescence polarization, RGS4-accelerated GTP hydrolysis; Potency, µM (series often up to 114 µM), for inactives: top-dose activity change, negative = inhibition, most hits filed as inhibitors; note: nearly all actives have a fitted effect of over 75% in size
Target sequence (P49798 whole entry, looked up): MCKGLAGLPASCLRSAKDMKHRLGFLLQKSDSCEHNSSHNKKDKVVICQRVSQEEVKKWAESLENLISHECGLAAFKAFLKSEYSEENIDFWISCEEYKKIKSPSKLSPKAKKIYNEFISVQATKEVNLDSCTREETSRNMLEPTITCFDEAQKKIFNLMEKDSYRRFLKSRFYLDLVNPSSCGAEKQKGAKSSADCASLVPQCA
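MLSMR compounds (23 nl, pin-transferred) preincubated 10 min at room temperature with a 500nM (2x) first reagent, then RGS4 at 900nM (2x) plus Transcreener GDP mix added; fluorescence polarization (620/688 nm) read before and after 90 min at 30 °C.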
The depositor's hits bear a star; i = inactive; ? = inconclusive; / = no result shown; ! = not active in a repeat; [ ] = another dose, or the depositor's remark. Unless noted, calls come from the whole dose curve; as a rule, active = well fitted curve in the direction sought with a large enough effect; inconclusive = small, poorly fitted or top-dose-only effect, or another doubt; inactive = no such curve, though single readings can be large; an effect the other way counts as inactive or inconclusive. Unless noted, % is set by controls: 0 for no effect and ±100 for the full control effect; potency is the fitted concentration of half-maximal effect.

SMILES | GCN5L2 inh | USP2a inh | Eya2 inh | uPA surface inh | Chronic BCR inh | RGS4 inhibitor
O=Cc1cc(OCc2ccccc2)ccc1[B-](F)(F)F | / | / | / | ? | / | 25%
Cc1ccc(-c2cc(-c3ccc(C)cc3)[n+](-c3ccc(C(=O)O)cc3)c(-c3ccc(C)cc3)c2)cc1 | -2% | 0% | 20% | -16% | -29% | 9%
CC1(C)C[C@H]2C=C(C=O)[C@]3(C=O)C[C@]3(C)[C@H]2C1 | -3% | 1% | -8% | 2.2µM* | ? | -4%
CN(N=O)c1cc(O)ccc1O | ? | / | -25% | / | / | 24µM*
COc1ccc(Cc2c(O)[nH]c(=S)[nH]c2=O)cc1 | 6.3µM* | 0% | 3% | 4% | 1% | -35%[56.9 µM]
COc1ccc2c(c[n+](C)c3c4cc5c(cc4ccc23)OCO5)c1OC | ? | / | -2% | / | / | 6.7µM*
C[C@H]1COC2=C1C(=O)C(=O)c1c2ccc2c1CCCC2(C)C | ? | 2% | -6% | -21% | 21% | ?
COc1cc2oc(=O)c(CC(=O)N3C[C@H]4C[C@@H](C3)c3cccc(=O)n3C4)c(C)c2cc1Cl | / | / | / | 9% | / | -2%
C/C(=N\NC(=O)c1ccc2ccccc2c1)c1cccs1 | 1% | -1% | 4% | -12% | ? | -14%
O=[N+]([O-])c1ccc(O)c([N+](=O)[O-])c1 | ? | / | / | -6% | / | -11%
COc1ccc(-c2nc(C(N)=O)c3[nH]c(=O)n(-c4ccccc4OC)c3n2)c(OC)c1 | -2% | 3% | 11% | 11µM* | ? | 26%
CCOc1cc(/C=N/NC(=O)c2ccc(N(C)S(=O)(=O)c3ccccc3)cc2)ccc1OC | -8% | -7% | 5% | -13% | ? | -5%
CC[C@@H](CO)NC(=O)[C@@H]1C=C2c3cccc4c3c(cn4C)C[C@H]2N(C)C1 | ? | ? | 1% | 7% | / | 19µM*!
c1ccc(Nc2ccc(Nc3ccccc3)cc2)cc1 | 1% | -1% | 3% | 6.3µM* | ? | -37%
COC(=O)[C@]1(C)CC[C@@]2(C)CC[C@@]3(C)C4=CC=C5C(=CC(=O)C(O)=C5C)[C@@]4(C)CC[C@@]3(C)C2C1 (stereo not given in full) | -17% | / | / | / | / | /
CCOC(=O)c1c(NS(=O)(=O)c2ccccc2)n(CCCOC)c2nc3ccccc3nc12 | 22µM* | 2% | 4% | -1% | 7% | -3%
CN(CCOc1ccc(Cl)cc1)C(=O)c1cccc(S(=O)(=O)N2CCN(c3ccccc3)CC2)c1 | / | / | / | ? | / | -3%
CC(=O)C(O)C(c1ccccc1)c1c(O)c2ccccc2oc1=O (stereo not given) | -18% | / | / | / | / | /
CSCCC(NS(=O)(=O)c1ccc2c(c1)oc(=O)n2C)C(=O)NCc1ccc(Cl)cc1 (stereo not given) | -9% | / | / | / | ? | -18%
COc1cc2c(ccc3c4cc(OC)c(OC)cc4c[n+](C)c23)cc1O | / | / | / | -11% | / | 2%
O=C(Cc1c(O)c2ccccc2oc1=O)c1ccc(F)cc1 | 1% | 1% | -12% | 5% | ? | ?
NC(N)=N/N=C/c1ccc(N2CCOCC2)cc1 | -10% | 2% | -16% | 7.9µM* | ? | -1%[56.9 µM]
CC[C@H](CC[C@@H](C)C1CC[C@H]2[C@@H]3CC=C4C[C@@H](O)CC[C@]4(C)[C@H]3CC[C@]12C)C(C)C (stereo not given in full) | 10%[0.501 µM] | / | / | / | / | ?
C=C(C)[C@H]1CN[C@H](C(=O)O)[C@@H]1CC(=O)O | -22%[0.501 µM] | / | / | / | / | i
Oc1ccccc1-[n+]1c(-c2ccccc2)cc(-c2ccccc2)cc1-c1ccccc1 | -11% | 0% | -1% | ? | ? | -12%
SMILES | GCN5L2 inh | USP2a inh | Eya2 inh | uPA surface inh | Chronic BCR inh | RGS4 inhibitor
CNc1ccc2nc3ccccc3[n+](C)c2c1 | -9% | -2% | -3% | 4.5µM* | ? | ?
Cc1ccc(-c2cn3c(=S)[nH]nc3s2)cc1 | 14µM* | 0% | 2% | -3% | -1% | ?
C[C@@H]1C[C@H]2[C@@H]3CCC4=CC(=O)C=C[C@]4(C)[C@@]3(Cl)[C@@H](O)C[C@]2(C)[C@@]1(OC(=O)c1ccco1)C(=O)CCl | -4% | 0% | -9% | ? | ? | -1%
CN1C2CCC1CC(OC(=O)c1cc(Cl)cc(Cl)c1)C2 (stereo not given) | -4% | 6% | 2% | -6% | -28% | 30µM*!
C=CCN1C(=O)/C(=C/c2ccc(Br)s2)C(=O)NC1=S | -24% | 0% | 9% | -4% | -2% | ?
O=C(O)c1ccc(-c2ccc3cc(C45CC6CC(CC(C6)C4)C5)c(O)cc3c2)cc1 | 16µM* | / | / | / | / | /
Clc1ccc(CS[C@@H](Cn2ccnc2)c2ccc(Cl)cc2Cl)cc1 | 13µM* | / | / | / | / | /
CCCCOc1ccc(C(C)=O)cc1Cc1c(O)[nH]c(=S)[nH]c1=O | ? | 1% | -4% | 8% | 0% | ?
O=c1c2ccccc2[se]n1-c1ccccc1 | 0.4µM* | 3% | 10% | ? | ? | 0.67µM*
C[C@]12C=CC(=O)C=C1CC[C@@H]1C2=CC[C@]2(C)[C@@H](C(=O)CN3CCN(c4cc(N5CCCC5)nc(N5CCCC5)n4)CC3)CC[C@@H]12 | -12% | / | -5% | ? | / | 11µM*!
CCN1CCC[C@@H](OC(=O)C(c2ccccc2)c2ccccc2)C1 | 7%[21.4 µM] | / | / | / | / | /
CC1COC2=C1C(=O)C(=O)c1c2ccc2c1CCCC2(C)C (stereo not given) | 28µM* | / | / | / | / | /
Cc1ccccc1-[n+]1c(-c2ccccc2)cc(-c2ccccc2)cc1-c1ccccc1 | -2% | 1% | -5% | 7.9µM* | ? | 15%
c1nc[n]([Sn]([CH]2CCCCC2)([CH]2CCCCC2)[CH]2CCCCC2)n1 | 1% | / | / | / | / | /
C[n+]1c2ccccc2nc2ccc(NCCO)cc21 | -8% | -12% | -17% | -6% | ? | ?
Cc1c(CC(=O)N2C[C@H]3C[C@@H](C2)c2cccc(=O)n2C3)c(=O)oc2cc(O)c(Cl)cc12 | 20µM* | 2% | ? | 9% | -5% | 1%
CC(=O)O[C@@]12CO[C@@H]1C[C@H](O)[C@@]1(C)C(=O)[C@H](O)C3=C(C)[C@@H](OC(=O)[C@H](O)[C@@H](NC(=O)c4ccccc4)c4ccccc4)C[C@@](O)([C@@H](OC(=O)c4ccccc4)C12)C3(C)C (stereo not given in full) | -7% | -5% | -3% | 0.45µM* | 0% | -3%
O=c1cc(-c2ccccc2Cl)oc2c(NS(=O)(=O)c3cc(Cl)cc(Cl)c3O)ccc(O)c12 | 32µM* | -6% | 11% | ? | ? | ?
COc1ccc([C@H]2CC(=O)C=C(c3c(OC)cccc3OC)C2)cc1 | -13% | 0% | 4% | 2.2µM* | -20% | 12%
CCc1cccc(C)c1N(C(=O)CCl)C(C)COC (stereo not given) | 2% | / | / | / | / | /
